# AmpC nodet inh: Promiscuous and Specific Inhibitors of AmpC Beta-Lactamase (assay without detergent). P00811. 71,000 compounds, 1.8% hits. Potency, µM (highest dose often 28.7 µM), inactives show top-dose activity change, negative = inhibition. AmpC nitrocefin hydrolysis, absorbance 480 nm, no detergent; also: % of control where 0% means no effect
# Target sequence (P00811 whole entry, looked up): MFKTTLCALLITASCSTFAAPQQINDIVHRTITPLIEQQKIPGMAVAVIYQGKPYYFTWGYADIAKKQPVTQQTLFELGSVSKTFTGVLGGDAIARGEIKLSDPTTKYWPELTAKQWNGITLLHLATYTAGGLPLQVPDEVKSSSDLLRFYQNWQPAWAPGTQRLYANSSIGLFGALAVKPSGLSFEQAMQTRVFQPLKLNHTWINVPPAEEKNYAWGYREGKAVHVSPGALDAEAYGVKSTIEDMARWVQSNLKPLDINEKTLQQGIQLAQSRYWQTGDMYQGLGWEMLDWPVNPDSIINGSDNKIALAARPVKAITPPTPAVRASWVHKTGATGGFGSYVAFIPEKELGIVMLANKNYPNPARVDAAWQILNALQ
#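 AmpC in 20 mM phosphate buffer pH 7.0 was preincubated 15 min at room temperature with compounds. Nitrocefin (800 uM stock) was then added and hydrolysis followed at 480 nm every 20 s for 4 min.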
# SmPrx2 inh: Schistosoma Mansoni Peroxiredoxins (Prx2); Schistosoma mansoni peroxiredoxin 2 (Prx2); S. mansoni Prx2 activity coupled to TGR/GSH (TGR is thioredoxin glutathione reductase), NADPH fluorescence loss, qHTS; Potency, µM; 65,000 compounds, 0.07% hits; AID 448, 2006
#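 Enzyme mix: 100 uM NADPH, 25 nM TGR, 700 uM GSH, 50 nM Prx2 in 100 mM phosphate pH 7.4, 10 mM EDTA, 0.01% Tween-20. 15 min RT with compound; NADPH/GSH added, H2O2 starts reaction; NADPH fluorescence read 8 min.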
# AmpC inh det: Promiscuous and Specific Inhibitors of AmpC Beta-Lactamase (assay with detergent). purified AmpC, nitrocefin hydrolysis with detergent. P00811. 71,000 compounds, 0.09% hits. AID 584, 2007. Potency, µM (top dose mostly 28.7 µM), inactives show top-dose activity change, negative = inhibition; active = well fitted curve in the direction sought with a large enough effect; inconclusive = small, poorly fitted or top-dose-only effect; also: % is scaled to controls: 0 for no effect and ±100 for the full control effect
#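 E. coli AmpC (5.3 nM) in 20 mM phosphate pH 7.0 with 0.01% Triton X-100, preincubated 15 min RT with compound; nitrocefin (2 uL of 800 uM stock) hydrolysis followed by 480 nm absorbance every 20 s over 4 min.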
# LT uptake inh: qHTS Assay for Anthrax Lethal Toxin Internalization; Potency, µM (titrated, usually from 40 µM), for inactives: at the highest dose activity change, negative = inhibition, usual class: inhibitors; AID 912, 2007; 70,000 compounds, 0.67% hits; Cells, anthrax lethal toxin internalization, FRET ratio (460/530); also: % is scaled to controls: 0 for no effect and ±100 for the full control effect; nearly all actives have a fitted effect of over 50% in size
# * marks the source's active call; other numbers are inactive results; ? = inconclusive; · = not tested or not shown; [ ] = dose if it differs, or a comment. This is a sample that favours compounds with a hit; in the whole collection about 2.4% have one here. Unless noted, calls follow the shape of the full dose curve. Potency is read from the fitted curve at half-maximal effect.
SMILES,AmpC nodet inh,SmPrx2 inh,AmpC inh det,LT uptake inh
CSc1ccc2c(c1)c(CCN)c(C)n2Cc1ccccc1Cl,15%[5.75 µM],>57,-3%[5.75 µM],?
Cc1ccc(C)c(S(=O)(=O)Nc2ccccc2C(=O)Nc2cc(C)on2)c1,6.3µM*,>57,-4%,?
C[C@@]12CC[C@H]3[C@H](CC=C4C[C@@H](O)CC[C@@]43C)[C@@H]1CC[C@@H]2N(CCO)CCO,5%[5.75 µM],>57,0%[5.75 µM],?
O=C(Nc1ccc(O)cc1)C1CC=CCC1 (stereo unspecified),13µM*[single pt active],>57,7%,-1%
CC1=C(C(=O)Nc2ccccc2)C(c2ccco2)C(C#N)=C(SCc2ccccc2)N1 (stereo unspecified),5µM*,·,9%,?
CN1CSC2=C(C#N)C(c3cccc(OCc4ccccc4)c3)CC(=O)N2C1 (stereo unspecified),4µM*[single pt active],>57,13%,?
COc1ccc(OC)c(NC(=O)Nc2nnc(N3CCC(C)CC3)s2)c1,4µM*[single pt active],>57,11%,?
COc1ccc2[nH]cc(CCNc3ccnc(-c4ccoc4)n3)c2c1,-23%,>57,10%,?
CN(C)CC(C(=O)c1ccccc1)c1ccccc1 (stereo unspecified),-19%,>57,-3%,10µM*
Clc1ccc(N2C[C@H]3CC[C@@H](C2)N3)nn1,4%,>57,-2%,-4%
Cn1c(=O)c2cc(S(=O)(=O)N3CCOCC3)ccc2n(C)c1=O,-4%,>57,-2%,2%
CCCC[C@@H]1C[C@H]1C(NC(=O)c1ccco1)c1ccccc1C(F)(F)F (stereo partly specified),-18%,>57,-4%,?
CCCn1c(-c2ccc(F)cc2)nc2c(NCC3CCN(C)CC3)nc(C)nc21,43%,·,16%,-10%
N#CC1=C2SCN(c3ccc(F)cc3)CN2C(=O)CC1c1cccc(F)c1 (stereo unspecified),4µM*[single pt active],>57,9%,-17%
c1csc(CNc2nc(-c3ccc4c(c3)OCO4)nc3ccccc23)c1,-13%,>57,10%,?
CCN(CCNC(=O)C1CCCN(S(=O)(=O)c2cnc[nH]2)C1)c1ccccc1 (stereo unspecified),4µM*[single pt active],>57,13%,-8%
CCCC[C@@H]1C[C@H]1C(NC(=O)c1ccccc1)c1ccccc1 (stereo partly specified),-20%,>57,-2%,2%
C=C1CC[C@@H](O)C/C1=C/C=C1\CCC[C@]2(C)[C@@H]1CC[C@H]2[C@@H](C)/C=C\[C@@H](C)C(C)C,153%,>57,-18%,?
COc1ccc(C)cc1C(=O)CCC(=O)Nc1ccccc1N1CCOCC1,54%,>57,-3%,16µM*
COc1ccc(N2CCN(CCCNC(=O)C3CCCN(S(=O)(=O)c4cnc[nH]4)C3)CC2)cc1 (stereo unspecified),4µM*[single pt active],>57,12%,?
NCCSCc1ccccc1Cl,-8%[5.75 µM],>57,-2%[5.75 µM],-4%[8 µM]
Cc1cccc2c1Oc1ccccc1[C@@H]2NC(=O)c1ccc([N+](=O)[O-])cc1,-2%[5.75 µM],>57,-4%[5.75 µM],-8%[8 µM]
CN(C)c1ccc(-c2ccc3ncnc(N(C)Cc4ccco4)c3c2)cc1,38%,>57,-2%,10µM*
COc1cccc(Cn2c(=O)c(-c3ccc(Cl)cc3)nc3cncnc32)c1,14%,>57,1%,?
COc1cccc(-c2nc(CS(=O)CC(=O)NC3CCCC3)c(C)o2)c1 (stereo unspecified),4µM*[single pt active],>57,8%,4%
SMILES,AmpC nodet inh,SmPrx2 inh,AmpC inh det,LT uptake inh
COc1cccc(-c2ccc3ncnc(N(C)C)c3c2)c1,6.3µM*,>57,10µM*,?
Nc1ccc(-c2ccc(N)c(O)c2)cc1O,0.79µM*,·,12%,?
COc1cc2c(cc1OC)[C@]13CC[N@+]4(C)CC5=CCO[C@H]6CC(=O)N2[C@@H]1[C@@H]6[C@@H]5C[C@]34O,2%[5.75 µM],>57,-2%[5.75 µM],1%[8 µM]
O=C(Nc1nc(-c2ccccc2)cs1)c1cccs1,-16%,·,6%,10µM*
NC(=O)SCC(=O)Nc1ccc2ncccc2c1,5%[5.75 µM],>11,-2%[5.75 µM],1%[8 µM]
CCN(CC)CCNC(=O)c1ccc(CS(=O)(=O)c2ccc(Br)cc2)o1,3.2µM*[single pt active],>57,9%,-26%
C=CCn1c(COc2ccccc2)nnc1SCc1ccc(C#N)cc1,36%,>57,9%,·
CS(=O)(=O)c1sc2nc(-c3cccs3)cc(-c3ccccc3)c2c1N,10µM*[single pt active],>57,-4%,?
O=C(OCC(=O)c1cccs1)c1ccc(NC(=O)c2ccco2)cc1,16µM*[single pt active],>57,9%,-6%
CCCCN(CC)CCNC(=O)c1cc2c(=O)n(C)c3ccccc3c2n1C,4µM*[single pt active],>57,10%,5µM*
COc1ccc(CNc2ccnc(-c3ccc(N(C)C)cc3)n2)c(OC)c1,59%,>57,-9%,-19%
Cc1ccc(NC(=O)CSc2nnc(Cn3c(=O)sc4ccccc43)n2C)cc1,23%,>57,14%,-9%
Cc1ccc(-c2csc(NC(=O)c3ccno3)n2)cc1,7.9µM*,>57,-3%,13%
CCn1c(=O)c2ccccc2n2c(SCC(=O)NCc3cccs3)nnc12,0%,>57,14%,-6%

# Compound activity deposited in PubChem by National Center for Advancing Translational Sciences (NCATS).
